Data on 33 molecules can be found in ChEMBL document CHEMBL2218924, “A broad activity screen in support of a chemogenomic map for kinase signalling research and drug discovery” (Biochem J, 2013).

Test [1] deals with Serine/threonine-protein kinase PLK3 (Homo sapiens) (UniProt Q9H4B4). The settings on record: at 1 µM.
For test [2] the target is unchanged. The settings on record: at 10 µM.
For test [3], the target named is T1, cAMP-dependent protein kinase catalytic subunit PRKX (Homo sapiens) (UniProt P51817).
T1 sequence (whole entry): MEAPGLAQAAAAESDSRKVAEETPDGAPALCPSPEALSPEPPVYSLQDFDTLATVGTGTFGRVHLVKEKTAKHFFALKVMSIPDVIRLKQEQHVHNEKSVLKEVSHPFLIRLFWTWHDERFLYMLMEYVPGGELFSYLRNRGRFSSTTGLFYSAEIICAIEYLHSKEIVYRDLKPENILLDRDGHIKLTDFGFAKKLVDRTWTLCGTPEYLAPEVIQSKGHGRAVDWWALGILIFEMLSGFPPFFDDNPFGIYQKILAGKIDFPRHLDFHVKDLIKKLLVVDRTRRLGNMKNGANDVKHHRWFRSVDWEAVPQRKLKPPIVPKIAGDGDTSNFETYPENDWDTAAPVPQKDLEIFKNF
The settings on record: at 10 µM.

The target of test [4] is Protein-tyrosine kinase 2-beta (Homo sapiens) (UniProt Q14289). The settings on record: at 1 µM.
Chain of Protein-tyrosine kinase 2-beta (Homo sapiens) (Q14289 whole entry, looked up): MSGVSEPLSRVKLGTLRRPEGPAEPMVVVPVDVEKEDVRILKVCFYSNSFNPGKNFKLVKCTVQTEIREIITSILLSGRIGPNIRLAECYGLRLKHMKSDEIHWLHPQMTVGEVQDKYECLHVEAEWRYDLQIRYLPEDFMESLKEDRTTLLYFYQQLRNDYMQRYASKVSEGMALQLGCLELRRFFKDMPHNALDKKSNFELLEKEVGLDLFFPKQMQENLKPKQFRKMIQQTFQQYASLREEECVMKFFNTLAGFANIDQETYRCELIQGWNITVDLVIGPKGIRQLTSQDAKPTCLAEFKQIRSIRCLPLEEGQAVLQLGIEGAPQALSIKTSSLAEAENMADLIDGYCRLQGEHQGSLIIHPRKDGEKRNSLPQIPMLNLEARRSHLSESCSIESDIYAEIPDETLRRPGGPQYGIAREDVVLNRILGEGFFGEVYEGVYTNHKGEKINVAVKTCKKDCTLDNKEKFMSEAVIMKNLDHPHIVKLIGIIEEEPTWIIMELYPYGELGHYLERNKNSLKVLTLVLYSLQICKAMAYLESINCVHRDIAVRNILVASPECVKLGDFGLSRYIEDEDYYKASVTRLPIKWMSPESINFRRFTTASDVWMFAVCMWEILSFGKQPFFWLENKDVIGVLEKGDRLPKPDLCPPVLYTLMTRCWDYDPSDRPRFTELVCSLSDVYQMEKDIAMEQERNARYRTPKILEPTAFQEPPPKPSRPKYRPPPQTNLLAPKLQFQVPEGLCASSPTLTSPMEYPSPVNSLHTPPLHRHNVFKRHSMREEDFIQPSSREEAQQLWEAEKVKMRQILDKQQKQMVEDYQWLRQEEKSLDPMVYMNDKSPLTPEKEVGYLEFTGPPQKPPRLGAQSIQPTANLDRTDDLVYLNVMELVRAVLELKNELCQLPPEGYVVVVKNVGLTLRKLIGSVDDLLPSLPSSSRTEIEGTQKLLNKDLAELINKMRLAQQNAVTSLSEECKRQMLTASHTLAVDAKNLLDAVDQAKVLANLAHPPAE
For test [5] the target is unchanged. The settings on record: at 10 µM.
Test [6] addresses Receptor-interacting serine/threonine-protein kinase 2 (Homo sapiens) (UniProt O43353). The settings on record: at 1 µM.
Test [7] has the same target. The settings on record: at 10 µM.
In test [8] the target is Rho-associated protein kinase 1 (Homo sapiens) (UniProt Q13464). The settings on record: at 10 µM.
Chain of Rho-associated protein kinase 1 (Homo sapiens) (Q13464 2-1354 limits assumed): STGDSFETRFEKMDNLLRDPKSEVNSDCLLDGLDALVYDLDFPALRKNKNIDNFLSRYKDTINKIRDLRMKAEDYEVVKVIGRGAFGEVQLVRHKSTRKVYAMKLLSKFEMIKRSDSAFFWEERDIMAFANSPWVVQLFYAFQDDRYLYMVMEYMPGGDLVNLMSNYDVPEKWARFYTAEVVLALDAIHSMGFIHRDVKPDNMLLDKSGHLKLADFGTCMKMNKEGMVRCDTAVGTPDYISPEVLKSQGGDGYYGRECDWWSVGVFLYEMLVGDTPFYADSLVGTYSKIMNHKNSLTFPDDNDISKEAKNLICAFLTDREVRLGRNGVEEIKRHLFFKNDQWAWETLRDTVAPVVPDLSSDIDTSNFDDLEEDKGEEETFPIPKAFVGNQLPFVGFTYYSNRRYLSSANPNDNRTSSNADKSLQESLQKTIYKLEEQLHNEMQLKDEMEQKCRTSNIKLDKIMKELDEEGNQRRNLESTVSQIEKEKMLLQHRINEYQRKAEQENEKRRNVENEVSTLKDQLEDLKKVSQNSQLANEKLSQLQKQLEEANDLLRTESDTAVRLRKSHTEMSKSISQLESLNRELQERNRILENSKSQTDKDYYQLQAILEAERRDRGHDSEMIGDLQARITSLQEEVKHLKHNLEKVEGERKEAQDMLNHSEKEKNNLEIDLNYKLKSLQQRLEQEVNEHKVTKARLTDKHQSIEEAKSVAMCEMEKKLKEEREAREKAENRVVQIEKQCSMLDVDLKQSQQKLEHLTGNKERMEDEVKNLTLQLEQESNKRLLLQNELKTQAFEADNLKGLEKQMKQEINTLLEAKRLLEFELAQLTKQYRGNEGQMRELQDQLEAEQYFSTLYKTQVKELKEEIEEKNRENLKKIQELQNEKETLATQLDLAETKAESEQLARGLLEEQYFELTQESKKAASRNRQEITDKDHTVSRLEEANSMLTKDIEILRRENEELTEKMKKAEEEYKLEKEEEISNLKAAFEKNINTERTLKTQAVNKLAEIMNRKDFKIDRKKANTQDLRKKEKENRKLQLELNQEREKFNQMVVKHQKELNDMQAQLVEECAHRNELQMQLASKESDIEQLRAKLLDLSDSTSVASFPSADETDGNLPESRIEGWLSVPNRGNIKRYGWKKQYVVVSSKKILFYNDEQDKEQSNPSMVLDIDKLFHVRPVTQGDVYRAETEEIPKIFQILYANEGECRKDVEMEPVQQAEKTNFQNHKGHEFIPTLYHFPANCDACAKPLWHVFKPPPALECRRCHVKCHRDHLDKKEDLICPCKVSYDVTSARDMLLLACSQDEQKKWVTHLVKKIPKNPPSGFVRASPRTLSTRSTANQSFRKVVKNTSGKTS
For test [9], the target named is T1, cAMP-dependent protein kinase catalytic subunit PRKX (Homo sapiens). The settings on record: at 1 µM.
The target of test [10] is Rho-associated protein kinase 1 (Homo sapiens) (UniProt Q13464). The settings on record: at 1 µM.

As usually defined, the residual activity is the signal under treatment as a percentage of the control signal.

Chain of Serine/threonine-protein kinase PLK3 (Homo sapiens) (Q9H4B4 whole entry, looked up): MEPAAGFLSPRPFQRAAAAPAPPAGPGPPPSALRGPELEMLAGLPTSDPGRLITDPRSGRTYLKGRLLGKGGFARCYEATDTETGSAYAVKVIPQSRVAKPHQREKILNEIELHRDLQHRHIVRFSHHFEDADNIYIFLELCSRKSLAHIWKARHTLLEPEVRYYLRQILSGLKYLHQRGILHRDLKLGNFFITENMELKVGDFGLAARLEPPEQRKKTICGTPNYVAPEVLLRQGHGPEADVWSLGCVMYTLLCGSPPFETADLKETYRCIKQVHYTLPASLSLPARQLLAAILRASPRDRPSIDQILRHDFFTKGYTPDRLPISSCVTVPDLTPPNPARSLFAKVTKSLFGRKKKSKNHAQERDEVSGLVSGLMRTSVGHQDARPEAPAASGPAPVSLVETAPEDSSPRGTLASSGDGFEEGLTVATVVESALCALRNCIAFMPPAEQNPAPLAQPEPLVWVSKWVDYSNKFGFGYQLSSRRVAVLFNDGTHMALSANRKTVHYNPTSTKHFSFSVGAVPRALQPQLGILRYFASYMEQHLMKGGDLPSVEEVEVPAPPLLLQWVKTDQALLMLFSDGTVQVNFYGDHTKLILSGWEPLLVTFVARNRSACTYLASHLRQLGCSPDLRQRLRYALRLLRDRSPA
Chain of Receptor-interacting serine/threonine-protein kinase 2 (Homo sapiens) (O43353 whole entry): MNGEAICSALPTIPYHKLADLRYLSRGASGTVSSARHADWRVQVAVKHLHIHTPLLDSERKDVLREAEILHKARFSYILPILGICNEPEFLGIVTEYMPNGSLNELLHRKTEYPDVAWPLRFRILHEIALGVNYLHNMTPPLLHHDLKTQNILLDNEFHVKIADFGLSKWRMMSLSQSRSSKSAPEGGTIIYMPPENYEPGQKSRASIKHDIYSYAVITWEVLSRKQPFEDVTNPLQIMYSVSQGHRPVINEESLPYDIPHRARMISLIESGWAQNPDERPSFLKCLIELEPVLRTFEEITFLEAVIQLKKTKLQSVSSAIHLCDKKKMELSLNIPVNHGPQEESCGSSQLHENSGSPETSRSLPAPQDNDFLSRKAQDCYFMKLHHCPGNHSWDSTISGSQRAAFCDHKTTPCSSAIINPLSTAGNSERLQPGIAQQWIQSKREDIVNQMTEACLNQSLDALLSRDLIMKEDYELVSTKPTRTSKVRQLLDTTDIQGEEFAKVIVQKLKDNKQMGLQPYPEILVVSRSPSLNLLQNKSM

In the case of `CC(C)[C@H](CO)Nc1nc(Nc2cc(N)cc(Cl)c2)c2ncn(C(C)C)c2n1`, the residual activity in [1] was 99% (inactive); in test [2], 77%; in test [3], 88%; in [4], 59%; in test [5], 7%; in test [6], 85%. Further, the residual activity is 77% in [7] and 84% in [8].

On to `O=c1cc(N2CCOCC2)oc2c1ccc1ccccc12`, for which the residual activity in test [1] was 99% (inactive); in test [2] it was 68%; in test [9], 97%; in test [3] it was 96%; in test [4], 130%; in [5], 100%. The residual activity in [6] was 86%; in test [7], 83%.

`CSc1nc(-c2ccc(F)cc2)c(-c2ccnc(NC(C)c3ccccc3)c2)[nH]1` (configuration not stated): the residual activity in test [1] was 91% (inactive); in test [2], 90%; in test [9], 87%; in [3], 58%; in [5], 85%; in test [6], 75%. For the same molecule, the residual activity in test [7] amounted to 30%; in [8], 96%.

Turning to `O=C(c1ccccc1)c1ccc(N2CCOCC2)cc1O`, the residual activity is 91% (inactive) in [1]; 88% in [2]; 86% in test [9]; 94% in test [3]; 130% in [4]; 99% in [6]. The residual activity in test [7] was 87%; in [8] it was 121%.

For the molecule `CC(C)(C)n1nc(Cc2cccc3ccccc23)c2c(N)ncnc21`, the residual activity in [1] is 94% (inactive); in [2], 97%; in test [9], 98%; in test [3], 75%; in test [4] it was 89%; in test [5], 29%. For the same molecule, the residual activity in test [6] amounted to 27%; in test [7], 17%; in [10] it was 114%; in [8] it was 125%.

Consider `COc1cc2nccc(Oc3ccc(NC(=S)NC(=O)c4ccccc4C)cc3)c2cc1OC`, for which the residual activity was 80% (inactive) in test [1]; 89% in test [2]; 68% in [9]; 52% in [3]; 82% in test [4]; 60% in test [5]. Further, the residual activity worked out at 51% in [6] and 34% in [7].

For the molecule `NC(=O)c1cccc(-c2cc(Nc3ccc(OC(F)(F)F)cc3)ncn2)c1`, the residual activity was 100% (inactive) in test [1]; 97% in test [2]; 128% in test [4]; 95% in test [5]; 93% in [6]; 56% in [7].

For the molecule `O=C1Cc2c([nH]c3ccc(Br)cc23)-c2ccccc2N1`, the residual activity was 95% (inactive) in test [1]; 83% in [2]; 89% in [4]; 58% in test [5]; 49% in test [6]; 22% in [7].

For `O=C1C(Cl)=C(N2C(=O)CCC2=O)C(=O)c2ccccc21`, the residual activity in [1] is 96% (inactive); in [2], 93%; in [9] it was 93%; in test [3], 92%; in test [4], 91%; in [6], 92%. The residual activity in test [7] was determined as 95%; in test [8], 88%.

Turning to `O=C1NC(=O)c2c1c1c3ccccc3[nH]c1n1cncc21`, the residual activity in test [1] was 55% (inactive); in [2] it was 31%; in [9] it was 80%; in test [3], 75%; in [4], 32%; in test [5], 19%. Further, the residual activity in test [6] worked out at 79%; in test [7], 72%; in test [8] it was 96%.

For `CCOC(=O)c1c(C)[nH]c(/C=C2\C(=O)Nc3ccccc32)c1C`, the residual activity in test [1] was 86% (inactive); in [2], 88%; in [4] it was 80%; in test [5], 45%; in test [6] it was 96%; in test [7], 99%.

For the molecule `O=C1Nc2ccc(Cl)cc2/C1=C/c1cc(Cl)c(O)c(Cl)c1`, the residual activity in test [1] is 94% (inactive); in test [2], 95%; in [9], 59%; in test [3], 63%; in test [4] it was 96%; in [5], 28%. The results for the residual activity in [6], in [7] and in test [8] were 32%, 25% and 121%, respectively.

As for `COc1cc2ncnc(Nc3cccc(Cl)c3)c2cc1OC`, the residual activity in [1] is 83% (inactive); in test [9] it was 122%; in test [4], 117%; in test [5], 76%; in [6], 26%; in test [7] it was 16%.

For the molecule `O=C1Cc2c([nH]c3ccc([N+](=O)[O-])cc23)-c2ccccc2N1`, the residual activity in test [1] is 107% (inactive); in [9], 81%; in test [3] it was 53%; in test [4] it was 45%; in test [5] it was 38%; in [6], 53%. Further, the residual activity in test [7] stood at 23%; in test [10], 107%.

Regarding `CCCC(=O)Oc1ccc2[nH]c(C(=O)c3cc4ccccc4[nH]3)cc2c1`, the residual activity is 93% (inactive) in [1]; 85% in [2]; 88% in test [9]; 92% in test [3]; 122% in [4]; 85% in [5]. For the same molecule, the residual activity worked out at 91% in test [6], 89% in test [7], 103% in test [10] and 128% in test [8].

As for `Nc1ncnc2c1c(-c1ccc(Oc3ccccc3)cc1)cn2C1CCCC1`, the residual activity was 80% (inactive) in test [1]; 91% in [2]; 85% in test [9]; 66% in test [3]; 86% in [4]; 25% in [5]. For the same molecule, the residual activity in test [6] worked out at 21%; in test [7], 15%; in [10] it was 116%; in test [8] it was 122%.

Turning to `Nc1n[nH]c2nc3ccccc3nc12`, the residual activity in test [1] is 89% (inactive); in test [2] it was 83%; in [9], 118%; in test [3], 84%; in test [5], 92%; in test [6], 94%.

As for `Cc1cc(C)c(/C=C2\C(=O)Nc3ccccc32)[nH]1`, the residual activity in [1] is 102% (inactive).

Consider `Cn1sc(=O)n(Cc2ccccc2)c1=O`, for which the residual activity in [2] came to 89%; in test [9], 76%; in [3] it was 87%; in test [6] it was 92%; in [7], 86%.

As for `O=c1cc(N2CCNCC2)oc2c(-c3ccccc3)cccc12`, the residual activity was 100% (inactive) in [1]; 95% in test [2]; 93% in test [9]; 87% in test [3]; 96% in [5]; 97% in test [6]. For the same molecule, the residual activity in test [7] was found to be 82%.

For `CCCCc1c(-c2ccc(O)cc2)[nH]c2nccnc12`, the residual activity in [1] was 100% (inactive); in test [2], 100%; in test [9] it was 93%; in test [3], 100%; in test [4] it was 54%; in [5], 26%. For the same molecule, the residual activity in [6] was found to be 38%; in test [7], 30%.

For `Nc1ncnc2[nH]nc(Nc3ccc(F)cc3)c12`, the residual activity in test [1] is 103% (inactive); in [2], 94%; in test [3] it was 21%; in test [4] it was 101%; in test [5] it was 79%; in test [6], 46%. Besides, the residual activity in [7] is 21%; in test [10], 128%; in test [8], 101%.

On to `NC(=O)Nc1sc(-c2ccc(F)cc2)cc1C(N)=O`, for which the residual activity is 88% (inactive) in [1]; 81% in test [2]; 85% in test [9]; 55% in test [3]; 56% in [4]; 10% in [5]. The residual activity in test [6] was found to be 67%; in [7] it was 29%; in [8], 101%.

In the case of `O=C(CCCc1ccc(-c2ccccc2F)cc1)Nc1ccc(O)cc1`, the residual activity in test [1] is 99% (inactive); in test [2] it was 98%; in test [9] it was 100%; in [3] it was 101%; in [4] it was 105%; in test [5] it was 104%. For the same molecule, the residual activity turned out to be 94% in test [6], 95% in test [7], 107% in test [10] and 100% in [8].

As to `O=C(NC(NC(=S)Nc1ccc(F)c([N+](=O)[O-])c1)C(Cl)(Cl)Cl)C(c1ccccc1)c1ccccc1` (configuration not stated), the residual activity is 100% (inactive) in [1]; 98% in test [2]; 82% in test [9]; 52% in test [3]; 92% in test [6]; 92% in [7].

On to `COc1ccc(Cl)cc1NC(=O)Nc1cc(C)nc2ccccc12`, for which the residual activity in test [1] is 96% (inactive); in test [2] it was 93%; in [3] it was 55%; in test [5], 85%; in [6], 99%; in test [7], 93%.

As to `CC(C)c1nn(-c2c(Cl)cccc2Cl)c2nc(Cc3ccc(OCCO)cc3)[nH]c(=O)c12`, the residual activity was 103% (inactive) in test [1]; 96% in test [2]; 94% in test [9]; 87% in test [3]; 109% in [4]; 99% in test [5]. In addition, the figures for the residual activity in test [6] and in test [7] were 90% and 83%, respectively.

As to `Nc1ncnc2c1cnn2-c1ccccc1`, the residual activity in test [1] is 93% (inactive); in [2], 95%; in [9], 94%; in test [3] it was 91%; in test [5], 97%; in [6], 93%. Besides, the residual activity in test [7] worked out at 67%.

For `CC(C)(C)c1nc2c3ccc(F)cc3c3c(=O)[nH]ccc3c2[nH]1`, the residual activity is 55% (inactive) in test [1], 64% in test [2], 18% in test [6] and 20% in test [7].

Take `Fc1ccc(-c2nc3n(c2-c2ccncc2)CCS3)cc1`: the residual activity was 100% (inactive) in [1]; 95% in test [2]; 92% in test [9]; 92% in test [3]; 65% in test [6]; 24% in [7]. Besides, the residual activity in [10] worked out at 123%.

As for `COc1ccc(-c2cnc3c(-c4ccsc4)cnn3c2)cc1`, the residual activity was 87% (inactive) in [1]; 97% in test [2]; 81% in test [9]; 93% in test [3]; 136% in test [4]; 94% in test [5]. For the same molecule, the residual activity was found to be 99% in test [6] and 92% in [7].

Regarding `O=C(O)/C=C/c1cc(Br)c(Br)c(Br)c1Br`, the residual activity in test [1] is 60% (inactive); in test [2], -9%; in test [9] it was 68%; in [3], 76%; in [6], 100%; in test [7], 83%. Moreover, the residual activity in test [8] came out at 98%.

In the case of `N#C/C(=C\c1ccc(O)c(O)c1)C(=O)NCc1ccccc1`, the residual activity in test [2] came to 80%.
